Measurements reported in PubChem BioAssay (NCATS).
*1 amine or outer side, *2 acyl side, *3 side chain or, on linkers, in order; H or OH if unused. Where a SMILES comes first, the peptide text is derived from it. Non-standard residues stand in square brackets, D forms with d. Residues, ends and D or L forms follow the SMILES beside them. Bridges are numbered along the chain shown (N, C = ends). Roman numbers before positions name the chains, in order. [ ]: non-standard residue; d: D form. ξ: configuration not given here. Actinocin(9to1) = Cc1c2oc3c(C)ccc(C(=O)[*:1])c3nc-2c(C(=O)[*:2])c(N)c1=O; Orn = NCCC[C@H](N)C(=O)O; ξNMeV = CNC(C(=O)O)C(C)C; ξV = CC(C)C(N)C(=O)O; Sar = CNCC(=O)O

test: qHTS profiling for inhibitors of Plasmodium falciparum (3D7) proliferation (AID 743322);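 note: 100% = DMSO vehicle wells and 0% = 0.29 µM artemisinin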; conditions: P. falciparum 3D7 proliferation; at 28.7 µM (top of the series) unless noted
Description: Plasmodium falciparum is a virulent malarial parasite that kills 1-2 million people worldwide each year. Transmitted by mosquitoes, the sporozoite form of the parasite enters the blood stream to infect hepatocytes, where they become merozoites that infect red blood cells (erythrocytes). Within erythrocytes, merozoites begin a […] cycle of growth and division, after which the parasite is released to infect new red blood cells. Gametocytes, which form within erythrocytes as well, circulate in the bloodstream and are ingested by the mosquito, thereby completing the life cycle. To profile malarial isolates for differential chemical responses and to identify inhibitors of malarial growth, an assay that measures P. falciparum growth and replication within erythrocytes was employed. This assay uses a DNA binding fluorescent dye (SYBR Green) to detect parasite DNA following cell lysis. Because mature erythrocytes lack DNA, only Plasmodium-derived DNA is detected.
The SYBR Green viability assay was adapted from a method described previously (Plouffe et al., 2008). For screening 3 ul culture medium was dispensed into 1536 well black clear bottom plates (Aurora Biotechnologies) using a Multidrop Combi (Thermo Fisher Scientific Inc.), 23 nL compounds in DMSO were added by a pin tool (Kalypsys), and 5 ul of erythrocytes infected with P. falciparum (0.3% parasitemia, 2.5% hematocrit final concentration) were added. The plates were incubated at 37 C in a humidified incubator in 5% CO2 for 72 h, and 2 ul lysis buffer (20 mM Tris HCl, 10 mM EDTA, 0.16% saponin, 1.6% triton X, 10X SYBR Green I supplied as 10,000X […] by Invitrogen) was added to each well. The plates were mixed for 25 sec with gentle shaking and incubated overnight at room temperature in the dark. The following morning, fluorescence intensity at 485(14) nm excitation and 535(25) nm emission wavelengths was measured on an EnVision (Perkin Elmer) plate reader. Plate reads were normalized relative to the control inhibitor (0.29 uM artemisinin) and vehicle (DMSO) wells present on each plate and then corrected by an algorithm using vehicle-only control plates at the beginning and end of the compound plate stack.

Compound | remaining parasite growth % (stronger effect = lower value)
Cc1nnc(C(C)C)n1C1CC2CCC(C1)N2CC[C@H](NC(=O)C1CCC(F)(F)CC1)c1ccccc1 (stereo not given in full) | 111%
CCC1(Cc2ccc(N)cc2)CCC(=O)NC1=O (stereo not given) | 99.6% [at 57.5 µM]
CN(NC(=O)CC(=O)NN(C)C(=S)c1ccccc1)C(=S)c1ccccc1 | 2.19% [at 57.5 µM]
COC(=O)C1=C(C)NC(C)=C(C(=O)OCCCN2CCC(c3ccccc3)(c3ccccc3)CC2)[C@H]1c1cccc([N+](=O)[O-])c1 | -1.45%
CNC1CCN(C(Cc2cccc(-c3ccncc3)c2)C(=O)c2sc3c(F)ccc(F)c3c2Cl)CC1 (stereo not given) | 0.218%
CCCCCCCCCCCCCCCCCCOP(=O)([O-])OC1CC[N+](C)(C)CC1 | 98.6% [at 18.4 µM]
CC(NC(=O)Cc1cc(F)cc(F)c1)C(=O)NC(C(=O)OC(C)(C)C)c1ccccc1 (stereo not given) | 103%
O=c1cc(C2=CC=CC3Sc4ccccc4SC23)oc(N2CCOCC2)c1 (stereo not given) | 90.9%
NC(=O)Nc1cc(-c2ccc(CN3CCOCC3)c(F)c2)sc1C(=O)N[C@H]1CCCNC1 | 3.88%
C[C@@H]1CCN(C(=O)CC#N)C[C@@H]1N(C)c1ncnc2[nH]ccc12 | 95.6%
CCN(CC)Cc1cc(Nc2ccnc3cc(Cl)ccc23)ccc1O | 1.29% [at 9.63 µM]
C[C@@H]1CCC2[C@@H](C)[C@@H](O)O[C@@H]3O[C@@]4(C)CC[C@@H]1[C@@]23OO4 (stereo not given in full) | -0.537%
O=C(O)CC/C=C\CC[C@H]1[C@@H](N2CCCCC2)[C@@H](O)C[C@@H]1OCc1ccc(-c2ccccc2)cc1 | 58.6%
CC(C)C[C@@H]1NC(=O)[C@H](CCCN)NC(=O)[C@H](C(C)C)NC(=O)[C@@H]2CCCN2C(=O)[C@@H](Cc2ccccc2)NC(=O)[C@H](CC(C)C)NC(=O)[C@H](CCCN)NC(=O)[C@H](C(C)C)NC(=O)[C@@H]2CCCN2C(=O)[C@@H](Cc2ccccc2)NC1=O (cyclo(V[Orn]L[dF]PV[Orn]L[dF]P)) | -2.61%
CN1CCC(CN2c3ccccc3Sc3ccccc32)C1 (stereo not given) | 32.6%
CCCC(=O)O[C@]1(C(=O)CCl)[C@H](C)C[C@@H]2[C@H]3CCC4=CC(=O)C=C[C@]4(C)[C@@]3(F)C(=O)C[C@@]21C | 0.271%
Cc1c2oc3c(C)ccc(C(=O)N[C@@H]4C(=O)NC(C(C)C)C(=O)N5CCC[C@H]5C(=O)N(C)CC(=O)N(C)C(C(C)C)C(=O)O[C@@H]4C)c3nc-2c(C(=O)N[C@@H]2C(=O)NC(C(C)C)C(=O)N3CCC[C@H]3C(=O)N(C)CC(=O)N(C)C(C(C)C)C(=O)O[C@@H]2C)c(N)c1=O (stereo not given in full) (I: T[ξV]P[Sar][ξNMeV] / II: T[ξV]P[Sar][ξNMeV]; ester I:1-I:C, II:1-II:C; linker I:N-II:N via Actinocin(9to1)) | -2.78%
CC[C@@H](C(=O)O)C1CC[C@H](C)C([C@@H](C)[C@H](O)[C@H](C)C(=O)[C@H](CC)C2O[C@]3(C=C[C@@H](O)[C@]4(CC[C@@](C)(C5CC[C@](O)(CC)[C@H](C)O5)O4)O3)[C@H](C)C[C@@H]2C)O1 (stereo not given in full) | -3.05%
CCOc1cc2ncc(C#N)c(Nc3ccc(OCc4ccccn4)c(Cl)c3)c2cc1NC(=O)/C=C/CN(C)C | -0.375%
CCC1(O)CC2CN(CCc3c([nH]c4ccccc34)[C@@](C(=O)OC)(c3cc4c(cc3OC)N(C=O)[C@H]3[C@](O)(C(=O)OC)[C@H](OC(C)=O)[C@]5(CC)C=CCN6CC[C@]43[C@@H]65)C2)C1 (stereo not given in full) | 8.01%
